# Data published in ChEMBL document CHEMBL5308504, “Tm Shift (DSF) assay results for EUbOPEN Chemogenomics Library” (2023).
# Several values for one entry are separate records, joined by “and”; a condition that tells them apart may be missing. Identical values can stand only once.
# Assays:
# Conditions in all cases: Compound concentration 20.0 uM, Protein concentration 2.0 uM, Result type QC Liability
# [1] = target: Tyrosine-protein kinase ABL1 (Homo sapiens) (UniProt P00519)
# [2] = target: Cyclin-dependent kinase 2 (Homo sapiens) (UniProt P24941)
# [3] = target: Casein kinase I isoform delta (Homo sapiens) (UniProt P48730)
# Chain of Casein kinase I isoform delta (Homo sapiens) (P48730 whole entry, looked up, canonical isoform): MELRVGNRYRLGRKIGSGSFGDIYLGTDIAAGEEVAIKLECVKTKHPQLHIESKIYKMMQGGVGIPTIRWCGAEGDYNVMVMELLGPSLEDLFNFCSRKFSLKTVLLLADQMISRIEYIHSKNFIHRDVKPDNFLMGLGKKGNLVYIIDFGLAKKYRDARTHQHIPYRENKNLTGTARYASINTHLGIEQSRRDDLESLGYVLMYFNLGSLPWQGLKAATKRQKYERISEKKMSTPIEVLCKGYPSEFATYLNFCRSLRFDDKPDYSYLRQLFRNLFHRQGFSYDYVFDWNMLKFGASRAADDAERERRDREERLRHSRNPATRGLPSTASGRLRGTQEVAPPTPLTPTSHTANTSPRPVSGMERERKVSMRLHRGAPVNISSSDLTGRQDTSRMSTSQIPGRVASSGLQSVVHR
# [4] = target: Glycogen synthase kinase-3 beta (Homo sapiens) (UniProt P49841)
# Chain of Glycogen synthase kinase-3 beta (Homo sapiens) (P49841 whole entry, looked up): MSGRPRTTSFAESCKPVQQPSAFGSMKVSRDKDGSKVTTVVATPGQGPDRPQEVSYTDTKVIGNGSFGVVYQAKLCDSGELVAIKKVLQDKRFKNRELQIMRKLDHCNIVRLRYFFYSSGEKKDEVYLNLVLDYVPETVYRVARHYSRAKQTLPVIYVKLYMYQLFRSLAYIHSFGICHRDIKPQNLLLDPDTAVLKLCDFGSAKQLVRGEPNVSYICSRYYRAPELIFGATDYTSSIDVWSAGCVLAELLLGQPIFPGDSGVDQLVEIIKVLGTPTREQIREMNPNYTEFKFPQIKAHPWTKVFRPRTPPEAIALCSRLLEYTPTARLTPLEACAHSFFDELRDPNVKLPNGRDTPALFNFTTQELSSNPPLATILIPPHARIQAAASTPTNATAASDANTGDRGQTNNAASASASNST
# [5] = target: Mitogen-activated protein kinase 1 (Homo sapiens) (UniProt P28482)
# Chain of Mitogen-activated protein kinase 1 (Homo sapiens) (P28482 whole entry): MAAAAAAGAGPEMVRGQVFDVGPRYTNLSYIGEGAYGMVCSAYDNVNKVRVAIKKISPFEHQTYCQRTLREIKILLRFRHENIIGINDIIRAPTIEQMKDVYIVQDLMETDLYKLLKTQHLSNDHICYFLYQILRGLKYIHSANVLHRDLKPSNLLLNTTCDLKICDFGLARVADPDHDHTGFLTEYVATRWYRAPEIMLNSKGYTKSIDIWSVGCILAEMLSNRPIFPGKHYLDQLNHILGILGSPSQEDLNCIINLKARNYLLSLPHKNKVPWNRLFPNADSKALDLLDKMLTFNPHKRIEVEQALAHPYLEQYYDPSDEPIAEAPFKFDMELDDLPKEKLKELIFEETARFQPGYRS
# [6] = target: T1, Aurora kinase A (Homo sapiens) (UniProt O14965)
# T1 sequence (whole entry): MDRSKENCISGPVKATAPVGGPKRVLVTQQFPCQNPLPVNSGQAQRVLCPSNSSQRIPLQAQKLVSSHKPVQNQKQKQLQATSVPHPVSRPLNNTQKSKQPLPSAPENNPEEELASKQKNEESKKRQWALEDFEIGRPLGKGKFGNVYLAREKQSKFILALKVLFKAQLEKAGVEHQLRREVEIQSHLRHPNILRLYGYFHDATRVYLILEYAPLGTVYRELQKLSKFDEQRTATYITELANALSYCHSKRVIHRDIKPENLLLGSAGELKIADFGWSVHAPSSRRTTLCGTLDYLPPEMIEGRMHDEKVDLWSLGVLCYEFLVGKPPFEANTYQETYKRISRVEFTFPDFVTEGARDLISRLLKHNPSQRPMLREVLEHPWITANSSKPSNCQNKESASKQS
# Chain of Tyrosine-protein kinase ABL1 (Homo sapiens) (P00519 whole entry): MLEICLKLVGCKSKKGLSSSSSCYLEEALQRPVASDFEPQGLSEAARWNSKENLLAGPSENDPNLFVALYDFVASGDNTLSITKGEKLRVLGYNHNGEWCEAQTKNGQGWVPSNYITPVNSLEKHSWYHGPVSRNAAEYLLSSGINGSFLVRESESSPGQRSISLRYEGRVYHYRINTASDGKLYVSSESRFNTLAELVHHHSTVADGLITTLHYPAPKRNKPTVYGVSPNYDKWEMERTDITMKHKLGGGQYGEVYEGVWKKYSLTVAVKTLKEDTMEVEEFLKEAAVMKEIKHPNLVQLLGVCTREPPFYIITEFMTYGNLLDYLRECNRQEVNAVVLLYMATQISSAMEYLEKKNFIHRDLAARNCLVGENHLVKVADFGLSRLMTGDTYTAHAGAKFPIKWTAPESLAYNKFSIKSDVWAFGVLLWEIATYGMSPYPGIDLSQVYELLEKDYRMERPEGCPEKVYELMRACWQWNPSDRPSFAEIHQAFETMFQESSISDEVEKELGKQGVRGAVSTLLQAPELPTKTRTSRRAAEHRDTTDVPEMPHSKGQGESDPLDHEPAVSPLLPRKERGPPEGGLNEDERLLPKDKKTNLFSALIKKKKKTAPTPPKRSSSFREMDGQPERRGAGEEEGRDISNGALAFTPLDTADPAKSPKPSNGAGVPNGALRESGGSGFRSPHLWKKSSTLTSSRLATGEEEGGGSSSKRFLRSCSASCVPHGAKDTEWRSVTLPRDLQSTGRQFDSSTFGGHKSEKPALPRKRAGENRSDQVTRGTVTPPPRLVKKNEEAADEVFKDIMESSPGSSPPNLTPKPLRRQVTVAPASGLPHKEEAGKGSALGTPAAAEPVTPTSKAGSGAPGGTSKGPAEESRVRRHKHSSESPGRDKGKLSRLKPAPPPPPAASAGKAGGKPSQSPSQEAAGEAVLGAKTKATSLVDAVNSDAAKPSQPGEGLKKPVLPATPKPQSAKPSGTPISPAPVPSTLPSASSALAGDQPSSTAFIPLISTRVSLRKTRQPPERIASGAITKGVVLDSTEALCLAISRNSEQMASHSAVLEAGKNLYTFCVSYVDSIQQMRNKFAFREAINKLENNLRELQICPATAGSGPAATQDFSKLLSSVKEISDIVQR
SMILES,ΔTm [1],ΔTm [2],ΔTm [3],ΔTm [4],ΔTm [5],ΔTm [6]
Nc1ncnc2[nH]c(-c3ccccc3)nc12,3.48 °C,0.92 °C,0.73 °C,1.04 °C,0.38 °C,0.6 °C
N#Cc1ccc(COc2ccc(Br)cc2CNCCO)cn1,0.3 °C,0.22 °C,0.13 °C,-0.56 °C,0.45 °C,-1 °C
Cc1ccc(-n2nc(C(C)(C)C)cc2NC(=O)Nc2ccccc2F)cc1,1.53 °C,1.51 °C,2.52 °C,-0.41 °C,3.34 °C,-1.69 °C
CCCc1c(OCCCOc2ccc(OCC(=O)O)cc2)ccc(C(C)=O)c1O,0.08 °C,-0.16 °C,1.18 °C,-0.07 °C,-0.16 °C,-1.56 °C
CC1CCN(C(=O)[C@@H](CCn2cccc2C#N)NS(=O)(=O)c2cccc3[nH]ccc23)CC1,0.25 °C,0.59 °C,0.33 °C,-0.44 °C,-8.81 °C,0.05 °C
CCCCCNC(=O)N1CCC(CN(Cc2ccc(Cl)cc2)Cc2ccc([N+](=O)[O-])s2)C1 (stereo not given),0.03 °C,0.81 °C,0.7 °C,-1.49 °C,0.03 °C,-0.9 °C
CCCN1CCC(C#N)(NC(=O)[C@H](CC(C)(C)C)NC(=O)N2CCOCC2)CC1,-0.4 °C,1.07 °C,0.1 °C,-0.32 °C,-0.1 °C,-0.11 °C
Cn1nc(C(=O)NCc2ccc(C(=O)O)cc2)cc1-c1ccc2[nH]ccc2c1,0.76 °C,0.58 °C,0.39 °C,-0.55 °C,0.47 °C,0.09 °C
CN[C@@H](C)C(=O)N[C@H](C(=O)N1CCC[C@H]1C(=O)N[C@@H]1CCCc2ccccc21)C1CCCCC1,0.2 °C,0.07 °C,1.13 °C,-0.99 °C,0.48 °C,-0.97 °C
CC(C)N(CCCCOCC(=O)O)c1cnc(-c2ccccc2)c(-c2ccccc2)n1,0.75 °C,-0.83 °C,0.48 °C,0.74 °C,-0.32 °C,-1.44 °C
C[C@H](NC(=O)c1cc(Cl)ccc1Oc1ccc(F)cc1)c1ccc(C(=O)O)cc1,-0.11 °C,0.27 °C,-2.45 °C,0.51 °C,0.18 °C,-0.14 °C
CN(C)[C@H]1C[C@H](n2cnc(-c3ccc(F)cn3)c2-c2ccnc3[nH]ccc23)C1,0.17 °C,0.4 °C,4.93 °C,-0.83 °C,0.21 °C,-0.76 °C
Cc1nccc(COC(=O)N2C[C@@H]3[C@@H](CNC(=O)c4ccc5[nH]nnc5c4)[C@@H]3C2)n1,-0.16 °C,0.19 °C,0.34 °C,0.22 °C,0.26 °C,-0.07 °C
COc1ccccc1Nc1nc(-c2nn(Cc3c(F)cc(OCCCO)cc3F)c3ccccc23)ncc1OC,0.26 °C,-0.43 °C,-0.21 °C,-0.64 °C,0.16 °C,-0.7 °C
COc1cc(N2CCN(C)CC2)ccc1Nc1ncc2c(n1)N(C)c1ccccc1C(=O)N2CC(F)(F)F,0.67 °C,-0.65 °C,0.47 °C,-0.83 °C,0.11 °C,0.18 °C
Cc1cc(S(=O)(=O)N2CC(C)(C)c3cc(-c4ccc(C(F)(F)F)cc4)ccc32)ccc1OCC(=O)O,0 °C,-2.88 °C,-0.16 °C,-5.32 °C,-9.76 °C,-1.56 °C
COc1cc(C(=O)NCCOCCOCCOCCC(=O)Nc2cccc3c2C(=O)N(C2CCC(=O)NC2=O)C3=O)ccc1Nc1ncc(C(F)(F)F)c(Oc2cccc3c2C(=O)CC3)n1 (stereo not given),-0.1 °C,-0.45 °C,-2.13 °C,-0.22 °C,-2.51 °C,0.92 °C
C[C@@H]1CCNC(=O)c2cc3ccc(C(=O)Nc4nc5ccccc5n4CCCN(C)C)cc3n21,1.4 °C,0.73 °C,2.87 °C,0.5 °C,0.36 °C,3.79 °C
COc1cc(OC)cc(-c2cc3cnc(N)nc3nc2NC(=O)NC(C)(C)C)c1,0.36 °C and 1.41 °C,0.84 °C and 0.15 °C,0.28 °C and -0.14 °C,-0.48 °C and 0.1 °C,0.47 °C and 0.55 °C,-0.29 °C and 1.1 °C
N=C(N)NCCC[C@H](NC(=O)C(c1ccccc1)c1ccccc1)C(=O)NCc1ccc(CNC(N)=O)cc1,-0.28 °C,0.46 °C,0.29 °C,-0.57 °C,0.19 °C,0.09 °C
